The results in this text go back to PubChem BioAssay (EPA / NIEHS).

Calls of active or inactive are those of the source. The calls were made as follows: active = hit-call score of the fitted dose curve at least 0.9, where 1 is the maximum; inactive = score below 0.9.

The assay can be described thus: ATG_TA_CIS: Attagene CIS-FACTORIAL HepG2 Assay for human TA Basal Promoter (AID 2282964). Particulars: HepG2 Attagene CIS-factorial TA basal promoter reporter; actives raise or lower the signal. Here is the method:
ATG_CIS is a cell-based, multiplexed-readout assay that uses HepG2, a human liver cell line, with measurements taken at 24 hours after chemical dosing in a 24-well plate.ATG_TA_CIS is one of 52 assay component(s) measured or calculated from the ATG_CIS assay. It is designed to make measurements of mRNA induction, a form of inducible reporter, as detected with fluorescence intensity signals by Reverse transcription polymerase chain reaction (RT-PCR) and Capillary electrophoresis technology.Data from the assay component ATG_TA_CIS was analyzed into 1 assay endpoint. This assay endpoint, ATG_TA_CIS, was analyzed with bidirectional fitting relative to DMSO as the negative control and baseline of activity. Using a type of inducible reporter, measures of mRNA for gain or loss-of-signal activity can be used to understand the background control at the transcription factor-level as they relate to the gene . Furthermore, this assay endpoint can be referred to as a secondary readout, because this assay has produced multiple assay endpoints where this one serves a background control function. To generalize the intended target to other relatable targets, this assay endpoint is annotated to the background measurement intended target family, where the subfamily is internal marker.
Human liver HepG2 cells are transiently transfected with multiple reporter transcription units (MRTUs) in 6-well plates using FuGene 6 reagent (Roche; 3 ml FuGene/1 mg DNA). The MRTU constructs are regulated by a cis-regulating element (promoter). […] A major difference between the CIS and TRANS system is that in CIS activities of endogenous TFs are measured, whereas the TRANS assay evaluates changes in activities of exogenous, chimeric NR-Gal4 proteins. […] At the end of 24 hour incubation, total RNA was isolated using TriZol reagent (Invitrogen). The isolated RNA is then reverse-transcribed using oligo(dT) primer and Mo-MLV reverse transcriptase (Invitrogen) with DNAse I (Ambion) treatment for 30 min. The one-tenth of the produced cDNA was amplified by PCR using Taq DNA polymerase (Invitrogen) and two reporter sequence-specific primers. The PCR products were fluorescently labeled by primer extension with 6-arboxyfluorescein (6-FAM) 5'-labeled reporter sequence-specific primer (2 min at 95 C, 20 s at 68 C and 10 min at 72 C) and these products were digested with 5U of HpaI (New England Biolabs) for 2h at 37 C. The fragments were purified using Qiaquick PCR columns (Qiagen), analyzed on an ABI 3130xL genetic analyzer (Applied Biosystems) with peak positions identified by using a set of X-rhodamine (ROX)-labeled MapMarker1000 molecular weight standards (BioVentures). The raw capillary electrophoresis data was processed using Attagraph software (Attagene).
Take `O=C(c1ccccc1)c1ccc(O)cc1O`: the result was inactive. On to `CN(C(=O)C(F)(F)C(F)(F)C(F)(F)F)[Si](C)(C)C`, for which the compound was called inactive. For `CC1=CC2C3C=CC(C3)C2C1C` (stereo not given) the value was “inactive”; for `CN(N=O)C(=O)N[C@@H]1[C@@H](O)[C@H](O)[C@@H](CO)O[C@@H]1O`, “inactive”; for `CC(=O)c1ccccc1N`, “inactive”. Consider `O=C1OC(=O)c2ccc3c4c(ccc1c24)C(=O)OC3=O`, for which the compound was called inactive. Take `Cc1cccc(C)n1`: the call was inactive. For the compound `COC(F)(C(F)F)C(F)(F)F` (stereo not given), the call was inactive. For `O=C(O)C(F)(F)C(F)(F)C(F)(F)OC(F)(F)F` the value was “inactive”; for `C=CC(=O)OCCC(F)(F)C(F)(F)C(F)(F)C(F)(F)F`, “inactive”. Consider `O=C(O)C(F)(F)C(F)(F)C(F)(F)C(F)(F)C(F)(F)C(F)(F)C(F)F`, for which the call was inactive.

On to `CC(C)C(=O)OCc1ccccc1`, for which the compound was classed as inactive.

As to `CC(=O)C=O`, the call was inactive.

Take `CCN(CC)c1ccc(C=O)c(O)c1`: the outcome was inactive. As for `O=S(=O)(O)c1ccc(Cl)cc1`, the call was inactive.

With `C=CC(=O)OCC(F)(F)C(F)(F)C(F)(F)COC(=O)C=C`, the compound was classed as inactive.

On to `CCc1cccc(C)c1N(C(=O)C(=O)O)C(C)COC` (stereo not given), for which the outcome was inactive.

Regarding `CC(C)(C)c1cc(CCC(=O)NCCCCCCNC(=O)CCc2cc(C(C)(C)C)c(O)c(C(C)(C)C)c2)cc(C(C)(C)C)c1O`, the compound was classed as inactive. For the compound `CCOCN(C(=O)CS(=O)(=O)O)c1c(C)cccc1CC`, the compound was called inactive. For `O=C(O)CCC(F)(F)C(F)(F)C(F)(F)F` the value was “inactive”; for `O=S(=O)(OCC(F)(F)F)C(F)(F)C(F)(F)C(F)(F)C(F)(F)F`, “inactive”; for `N#Cc1ccccc1O`, “inactive”. As to `CCC(C)CO` (stereo not given), the result was inactive. Turning to `CCN(CC)c1ccc2c(c1)Oc1cc(N(CC)CC)ccc1C21OC(=O)c2ccccc21`, the outcome was inactive.

Turning to `NS(=O)(=O)C(F)(F)C(F)(F)C(F)(F)C(F)(F)C(F)(F)C(F)(F)F`, the call was inactive. For the compound `CC(O)C#CC(C)O` (stereo not given), the call was inactive. Regarding `CCCCCCCCCCCCC[N+](C)(C)Cc1ccccc1`, the outcome was inactive.

Turning to `CCCCOC(=O)[C@H](C)O`, the call was inactive.

In the case of `CCCCOC(=O)C(C)O` (stereo not given), the compound was called inactive. For `CNS(=O)(=O)C(F)(F)C(F)(F)C(F)(F)C(F)(F)C(F)(F)C(F)(F)C(F)(F)C(F)(F)F` the value was “inactive”; for `CO[Si](CCCOCC1CO1)(OC)OC` (stereo not given), “inactive”. In the case of `CCOCOCC`, the result was inactive. As to `OC(O)C(F)(F)C(F)(F)F`, the outcome was inactive. Consider `FC(F)(F)C(F)(F)C(F)(F)C(F)(F)C(F)(F)C(F)(F)CC[Si](Cl)(Cl)Cl`, for which the compound was called inactive. As to `Cc1ccc2c(c1)OCC(=O)CO2`, the compound was classed as inactive. Regarding `Cc1ccc(O)cn1`, the compound was called inactive. For `O=S(=O)(O)CCC(F)(F)C(F)(F)C(F)(F)C(F)(F)C(F)(F)C(F)(F)C(F)(F)C(F)(F)F` the value was “inactive”. Regarding `CCC(=O)OC(C)c1ccccc1` (stereo not given), the result was inactive. For `NC(=O)C(F)(F)C(F)(F)C(F)(F)C(F)F`, the outcome was inactive. Consider `OCCCc1cccnc1`, for which the result was inactive.
